TRHR PAM – qHTS for Small Molecule Agonists and Allosteric Enhancers of Human TRH Receptor: Primary Screen for Enhancers. Thyrotropin-releasing hormone receptor (Homo sapiens), P34981. TRHR cells, fluo-8 calcium fluorescence, EC20 TRH enhancement. enhancement, % at 2 µM. actives 0.66% (n = 360,000). AID 493056, 2011; in the data active = enhancement above about 30%
Target sequence (P34981 whole entry, looked up): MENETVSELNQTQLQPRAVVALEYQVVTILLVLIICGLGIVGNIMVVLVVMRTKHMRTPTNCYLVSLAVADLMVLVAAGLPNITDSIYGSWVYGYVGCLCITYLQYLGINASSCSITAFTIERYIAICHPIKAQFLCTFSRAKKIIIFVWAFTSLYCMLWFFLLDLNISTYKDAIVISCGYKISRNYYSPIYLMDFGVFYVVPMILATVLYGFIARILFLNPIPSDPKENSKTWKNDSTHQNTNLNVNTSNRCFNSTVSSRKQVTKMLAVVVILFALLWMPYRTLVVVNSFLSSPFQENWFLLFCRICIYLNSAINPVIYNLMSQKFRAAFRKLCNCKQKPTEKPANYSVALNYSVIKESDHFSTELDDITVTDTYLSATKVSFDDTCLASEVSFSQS
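Enhancer read-out: after compound pinning and an initial kinetic agonist-mode read, an EC20 of TRH (10 nM final) was injected and fluo-8 calcium signal (Ex 480/Em 530) followed at 1 s/cycle for 100 cycles in TRHR-expressing cells.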
TRHR agonist – qHTS for Small Molecule Agonists and Allosteric Enhancers of Human TRH Receptor: Primary Screen for Agonists; AID 493084, 2011; activation, % at 2 µM; TRHR cells, calcium flux fluo-8, FDSS agonist mode; Thyrotropin-releasing hormone receptor (Homo sapiens), P34981; actives 0.18% (n = 360,000)
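Read-out: compound-evoked intracellular calcium rise in TRHR cells, fluo-8 dye, kinetic FDSS fluorescence at 1 s/cycle following a 10-cycle baseline. Cells cultured overnight before dye loading (30 min–1.5 h, RT).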
D1 potentiator – Potentiators of Human D1 Dopamine Receptor: qHTS; HEK293 TREx D1 cells, calcium flux, dopamine EC20 potentiation; potentiation, % at 10 µM; actives 0.036% (n = 360,000); AID 504651, 2011; in the data active = potentiation above about 30%
D1 antag – Antagonist of Human D 1 Dopamine Receptor: qHTS | D(1A) dopamine receptor (Homo sapiens), P21728 | HEK293 TREx D1 cells, calcium flux, dopamine EC80; active compounds read low | activity change, negative = inhibition, % at 10 µM | actives 3.2% (n = 360,000) | AID 504652, 2011; in the data active = activity change below about -30%
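Cells carrying a force-coupled, tetracycline-inducible human D1 receptor report calcium flux. Each well gets a 10 s baseline, compound with 180 s monitoring, then an EC80 dopamine stimulus with a second 180 s kinetic read.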
D1 agonist – Allosteric Agonists of the Human D1 Dopamine Receptor: qHTS; D(1A) dopamine receptor (Homo sapiens), P21728; HEK293 T-REx D1 cells, calcium flux, agonist mode; activation, % at 2 µM; actives 1% (n = 360,000)
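Agonism was scored from calcium flux recorded over 180 s (1 read/s) after pintool compound addition, following a 10-cycle baseline. Cells were inducible force-coupled HEK293 TREx D1, plated overnight at 30 C and loaded with no-wash calcium dye.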
A number is an active result; 0 = inactive; - = no result given; ! = not active in a repeat. In the library only some 4.6% were active in any assay of this set; here they are far more common. Cut-off read from the data, not from the text of the source, unless noted: active = activation above about 30%; inactive = the rest.

SMILES	TRHR PAM	TRHR agonist	D1 potentiator	D1 antag	D1 agonist
Cc1cccc(Cn2c(=O)n(CC3CCC(C(=O)N4CCC(C)CC4)CC3)c(=O)c3sccc32)c1 (stereo unspecified)	0	0	0	0	0
Cc1noc(-c2ccc(NCc3ccccc3)c([N+](=O)[O-])c2)n1	0	0	0	0	0
Cc1ccc(C(=O)C(C)[n+]2cccc(C(N)=O)c2)cc1 (stereo unspecified)	0	0	0	0	0
CC(=O)Nc1ccc(S(=O)(=O)N2CCN(c3cc(C)ccc3C)CC2)cc1	0	0	0	0	0
Cc1cc(-c2ccc(C)c(S(=O)(=O)Nc3ccccc3C(F)(F)F)c2)on1	0	0	0	-36	0
S=C(Nc1ccc(N2CCOCC2)cc1)Nc1ccc2nc(-c3ccco3)c(-c3ccco3)nc2c1	0	0	0	0	57
COc1cc(/C=N/NC(=O)c2cccnc2)ccc1OCC(=O)N1CCOCC1	33	0	0	0	0
CNC(=S)N/N=C(\C)c1ccc(-n2ccnc2)cc1	0	0	0	0	0
O=C(CCC(=O)N1CCOc2ccccc21)NCCc1ccccc1	0	0	0	0	0
O=C(O/N=C(/c1ccccc1)c1ccncc1)c1cccc(F)c1	0	0	0	-59.4	0
O=C(Nc1ccccc1)C1=C[C@@H](c2coc3ccccc3c2=O)C[C@@H](OCc2ccc(CO)cc2)O1	0	0	0	-36.6	0
CCOC(=O)c1sc(=S)n(-c2ccccc2)c1N	0	0	0	0	0
O=C(CCc1ccccc1)NC(=S)Nc1ccccc1Br	0	0	0	-	0
COc1ccc(-n2ncc3c(N(C)C4CCCCC4)ncnc32)cc1	0	0	0	0	0
N#C/C(=C(/O)c1ccc(Br)s1)c1nc2ccccc2[nH]1	0	0	0	-44.7	0
CC(=O)Nc1ccc(S(=O)(=O)Nc2ccc(-c3cn4c(C)csc4n3)cc2)cc1	0	0	0	0	0
Cc1nn2c(N3CCN(CCO)CC3)c3c(nc2c1-c1ccccc1)CCCC3	0	0	0	-66	0
COc1ccc(C2NC(C(=O)O)Cc3c2[nH]c2ccccc32)cc1CN1CCN(c2ccc(F)cc2)CC1 (stereo unspecified)	0	0	0	-48	0
O=C(CNC(=O)c1ccc(-c2ccccc2)cc1)OC(C(=O)Nc1cc(C(F)(F)F)ccc1Cl)c1ccccc1 (stereo unspecified)	0	0	0	0	0
CCC1CCC(N2CCN(c3ccc([N+](=O)[O-])cc3)CC2)CC1 (stereo unspecified)	0	0	0	0	0
Cc1cc(C)n(-c2ccc(C(=O)Nc3cccc([N+](=O)[O-])c3)cc2)n1	0	0	0	-35.6	0
CN1CCN(S(=O)(=O)c2ccc(N3CCN(S(=O)(=O)/C=C/c4ccccc4)CC3)nc2)CC1	0	0	0	-49	0
CCNc1c2c3c(cccc3n(C)c1=O)C(=O)c1ccccc1-2	0	151.1	0	0	373.1
Cn1nnnc1SCCCNCc1ccc(-c2ccc(Br)cc2)o1	0	0	0	0	41
Cc1oc2ncn(C)c(=O)c2c1C(=O)N(C)c1ccccc1F	0	0	0	0	0
SMILES	TRHR PAM	TRHR agonist	D1 potentiator	D1 antag	D1 agonist
O=C(Cc1ccc(Cl)cc1)Nc1ncc([N+](=O)[O-])s1	0	0	0	-43	31
CCN(Cc1ccccc1)S(=O)(=O)c1ccc(F)c(C(=O)Nc2cc(C(F)(F)F)ccc2Cl)c1	0	0	0	-30	0
Cc1cc(C)c(OCCCNC2CCCC2)c(Br)c1	0	0	0	0	0
Cc1nc2ccccc2n1CCOc1ccc(F)cc1	0	0	0	0	0
Cc1c(Cl)cccc1NC(=O)Cn1cc2c(n1)CCCC2	0	0	0	0	0
COc1ccc(CNC(=O)Cn2c(=O)nc(-c3ccccc3)c3ccccc32)cc1OC	0	0	0	0	0
COc1cccc(CNS(=O)(=O)c2cc3c(cc2C)NC(=O)CO3)c1	0	0	0	-32.4	0
Cc1cc(OCc2cc(C(=O)NCCN3CCCCC3CO)no2)cc(C)c1Cl (stereo unspecified)	0	0	0	-44	35
O=C(c1cc(S(=O)(=O)N2CCOCC2)ccc1Cl)N1CCC(Cc2ccccc2)CC1	0	0	0	0	0
NC(=O)COc1ccc(C(=O)NCC2(N3CCOCC3)CCCCC2)cc1	0	0	0	-32.0	0
COc1ccc(CN2C(=O)c3oc4ccc(F)cc4c(=O)c3C2c2ccc(O)cc2)cc1 (stereo unspecified)	0	0	0	-36	0
COc1cccc(-n2nc(C(=O)NCC3CCCO3)c3ccccc3c2=O)c1 (stereo unspecified)	0	0	0	0	0
Cc1ccccc1C1CCCN(C(=O)c2cc(COc3c(F)cccc3F)on2)C1 (stereo unspecified)	0	0	0	-33	0
COc1cc2cc(CNc3ccc(C)cc3)c(=O)n(CC(=O)Nc3ccc(C(C)C)cc3)c2cc1OC	0	0	0	0	0
COC(=O)c1ccccc1NC(=O)c1cc(=O)c2ccc(C)c(C)c2o1	0	0	0	0	0
O=C(Nc1ccc(N2CCOCC2)c(F)c1)c1cccs1	0	0	0	-38	0
Cc1cccc[n+]1CC(=O)N1c2ccccc2Sc2ccccc21	31.3	0	0	0	0
Cc1ccc(-n2ncc3c(NCCCN(C)C)ncnc32)cc1Cl	0	0	0	0	0
CCOC(=O)c1c(C)[nH]c(C)c1S(=O)(=O)N(C)CC(=O)Nc1ccc(OC)cc1	0	0	0	0	0
O=C(Nc1ccc(F)cc1F)c1cc2nc3c(c(C(F)(F)F)n2n1)CCCC3	0	0	0	-33.3	0
O=C(Nc1nc(-c2ccccc2)ns1)c1cccs1	0	0	0	-32	0
Cc1ccc(C)c(S(=O)(=O)N2CCC3(CC2)OCCO3)c1	0	0	0	0	35.9
Cc1cccc(NC(=O)C2CCN(c3nccc(C)n3)CC2)c1	0	0	0	-35	0
Cc1cc2c(s1)c1cnn(Cc3cc(F)c(F)c(F)c3)c(=O)c1n2C	0	0	0	0	0

Compound activity as filed in PubChem BioAssay.
